Only some compounds are listed: those with a hit (about 12% of all), similar ones and a draw of the others.
G9a inh = blocks human histone lysine methyltransferase G9a. G9a H3K9 monomethylation, AlphaScreen, 2 h. Potency, µM (doses to about 102 µM), hits mostly inhibitors. 8.8% of 350,000 active. AID 504332; note: nearly all actives have a fitted effect of over 75% in size
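G9a (20 nM) was preincubated 15 min with compound, then reacted 2 h at room temperature with 500 nM biotin-H3K9 peptide and 20 µM SAM. Monomethyl-H3K9 detected by AlphaScreen using anti-H3K9me1 antibody.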
L3MBTL1 block = inhibitors of human L3MBTL1; AlphaScreen L3MBTL1–H3K9me1 peptide binding; Potency, µM (titrated, usually from 57.1 µM), most hits filed as inhibitors; 0.66% of 230,000 active; note: nearly all actives have a fitted effect of over 60% in size
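L3MBTL1 50 nM + b-AHA-H3(1-15)K9me1 75 nM, 30 min RT; compound added, 30 min RT; streptavidin donor/Ni-chelate acceptor beads 10 ug/mL each final, 30 min RT dark; AlphaScreen read.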
JMJD2A Tudor = blocks the human JMJD2A Tudor domain; O75164; AlphaScreen JMJD2A-Tudor / H3K4me3 peptide binding; Potency, µM (doses to about 114 µM), usual class: inhibitors; 4.4% of 390,000 active; AID 504339; note: nearly all actives have a fitted effect of over 50% in size
Target sequence (O75164 whole entry, looked up, the tested form may be a part): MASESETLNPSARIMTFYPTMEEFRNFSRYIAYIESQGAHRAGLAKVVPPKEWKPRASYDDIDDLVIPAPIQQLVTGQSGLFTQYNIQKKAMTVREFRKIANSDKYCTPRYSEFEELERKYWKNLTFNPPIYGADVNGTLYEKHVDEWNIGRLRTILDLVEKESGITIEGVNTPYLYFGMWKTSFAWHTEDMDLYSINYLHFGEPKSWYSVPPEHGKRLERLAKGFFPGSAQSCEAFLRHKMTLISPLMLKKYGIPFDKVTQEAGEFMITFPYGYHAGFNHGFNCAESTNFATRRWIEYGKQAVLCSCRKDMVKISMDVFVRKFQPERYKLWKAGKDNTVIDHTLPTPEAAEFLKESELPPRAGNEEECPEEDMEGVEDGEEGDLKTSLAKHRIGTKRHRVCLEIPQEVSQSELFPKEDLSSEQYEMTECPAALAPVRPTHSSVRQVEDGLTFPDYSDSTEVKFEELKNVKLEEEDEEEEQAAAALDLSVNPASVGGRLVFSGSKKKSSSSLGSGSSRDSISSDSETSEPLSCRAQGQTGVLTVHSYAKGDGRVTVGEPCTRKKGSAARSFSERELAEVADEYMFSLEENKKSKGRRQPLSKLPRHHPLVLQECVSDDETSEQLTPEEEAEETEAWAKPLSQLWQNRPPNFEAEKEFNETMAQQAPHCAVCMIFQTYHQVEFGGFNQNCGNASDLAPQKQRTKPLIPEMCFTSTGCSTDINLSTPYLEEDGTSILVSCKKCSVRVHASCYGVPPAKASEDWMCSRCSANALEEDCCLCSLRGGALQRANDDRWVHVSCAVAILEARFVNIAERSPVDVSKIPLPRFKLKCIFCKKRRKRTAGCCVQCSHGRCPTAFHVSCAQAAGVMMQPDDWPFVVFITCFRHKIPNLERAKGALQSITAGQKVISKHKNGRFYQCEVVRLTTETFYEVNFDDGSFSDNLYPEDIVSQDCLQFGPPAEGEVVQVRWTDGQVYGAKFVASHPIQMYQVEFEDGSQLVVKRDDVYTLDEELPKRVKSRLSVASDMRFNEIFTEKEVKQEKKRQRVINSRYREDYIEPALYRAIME
BAZ2B inh = BAZ2B (human) inhibition; Q9UIF8; AlphaScreen BAZ2B-H3K14Ac peptide displacement; Potency, µM (titrated, usually from 114 µM), actives largely listed as inhibitors; 4.4% of 360,000 active; AID 504333; note: nearly all actives have a fitted effect of over 60% in size
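In this displacement format the biotinylated H3(5-23) peptide acetylated at Lys14 serves as ligand at 50 nM, with BAZ2B at 50 nM in PBS pH 7.4 containing 0.01% Tween-20. Donor and acceptor beads are 10 ug/mL final.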
Sfp PPTase inh = blocks B. subtilis Sfp PPTase activity. Q9F4F7. Biochemical Sfp PPTase activity, qHTS. Potency, µM, actives largely listed as inhibitors. 3.5% of 310,000 active;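 note: the enzyme is Sfp with the accession as filed and its product quenches rhodamine fluorescence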
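Sfp 15 nM + cpd, 15 min RT; start w/ rhodamine-CoA 5 uM, BHQ-2-YbbR 12.5 uM (final); 50 mM Hepes pH 7.6, 10 mM MgCl2, 0.01% NP-40, 0.01% BSA; read 525/598 nm at 0 and 30 min.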
HP1b binding inh = HP1-beta chromodomain-methylated histone interaction inhibition; P83916; AlphaScreen HP1-beta / biotin-H3K9me3 peptide binding; Potency, µM (series often up to 114 µM), most hits filed as inhibitors; 0.56% of 390,000 active; AID 540317; note: nearly all actives have a fitted effect of over 70% in size
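Compound inhibition of the preformed complex between 50 nM HP1-beta and 50 nM biotinylated H3K9me3 peptide was read by AlphaScreen. Buffer was PBS pH 7.4 with 0.01% Tween-20. Incubations ran 30 min at room temperature, with 10 ug/mL donor/acceptor beads.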
A number is an active result; . = inactive; ? = inconclusive; / = no result given; [ ] = another dose, or the depositor's remark. Calls come from the whole dose curve; as a rule, active = well fitted curve in the direction sought with a large enough effect; inconclusive = small, poorly fitted or top-dose-only effect, or another doubt; inactive = no such curve, though single readings can be large; an effect the other way counts as inactive or inconclusive.

SMILES | G9a inh | L3MBTL1 block | JMJD2A Tudor | BAZ2B inh | Sfp PPTase inh | HP1b binding inh
CCN(CC)c1ccc(CNc2ccc3c(c2)ncn3CC)cc1 | 22.4µM | / | 20µM | 15.8µM | . | 35.5µM
COC(=O)COc1ccc(C2C(C(=O)OC)=C(C)NC3=C2C(=O)c2ccccc23)cc1OC (stereo unspecified) | 13µM | / | ? | 25µM | / | ?
Cc1[nH]n(-c2ccccc2)c(=O)c1C=Nc1ccc(S(=O)(=O)N(C)C)cc1 | . | . | . | . | . | .
CC[C@]12c3[nH]c4cc(-c5ccco5)ccc4c3CCN1C(=O)[C@@H](CC(=O)NCCc1ccccn1)C[C@@H]2C(=O)N1CCN(C(=O)C2CC2)CC1 | / | . | . | / | / | .
CN(C)c1ccc(-c2nc3ccccn3c2/N=C/c2ccc(Br)cc2)cc1 | 10µM | ? | 45µM | 11µM | . | ?
Cc1onc(C(=O)Nc2sc3c(c2C(N)=O)CCCC3)c1[N+](=O)[O-] | / | / | ? | ? | 25µM | ?
COc1ccc(OC)c(/C=N/NC(=O)CN2CCSCC2)c1 | ? | . | 5.62µM | 56.2µM | . | ?
COc1ccc(NS(=O)(=O)c2cc3c4c(c2)CCN4C(=O)CC3)c(OC)c1 | . | . | . | . | / | .
CC(=O)Nc1ccc(C2=NNC(=Nc3cccc(S(=O)(=O)N(C)C)c3)SC2)cc1 | 25µM | . | 35µM | . | 13µM | ?
Cc1ccn2cc(-c3ccc(O)c(O)c3)nc2c1 | 8.9µM | / | 40µM | 71µM | 50µM | ?
CC[C@H]1C2=C3C(CC[C@H]4C(OCc5ccc(F)cc5C(F)(F)F)OC[C@](C)([C@@H]34)N(C(=O)OC(C)(C)C)C2)C2COC(=O)OCC21 (stereo partly specified) | / | / | / | / | . | /
O=C(COc1ccc(Br)cc1)NCCCn1ccnc1 | . | / | . | 56µM | . | .
COc1ccc2c(c1)-c1nc(/N=C/c3c(O)ccc4ccccc34)sc1CC2 | 1.6µM | . | 40µM | ? | . | ?
Cc1nn(C)c(C)c1N=Cc1c(O)ccc2ccccc12 | ? | . | . | . | . | .
Cc1ccc(-n2c(C)cc(/C=C3\NC(=O)NC3=O)c2C)c(C)c1 | ? | . | 35.5µM | 39.8µM | . | ?
Clc1ccccc1/C=C/c1ccnc2ccccc12 | . | . | . | . | ? | .
COc1ccc(N2CCN(C(CNC(=O)c3ccc4c(c3)OCO4)c3ccco3)CC2)cc1 (stereo unspecified) | . | . | . | . | . | .
CCc1ccccc1NC(=O)CSc1nnc(-c2cc(OC)c(OC)c(OC)c2)o1 | . | / | . | . | / | .
Cc1cc(C)n2nc(-c3ccsc3-n3c(C)ccc3C)cc2n1 | 50.1µM | . | ? | . | 50.1µM | .
Cc1nc(SCC(=O)Nc2ccc3c(c2)OCCO3)nc(C)c1C | 22µM | . | . | . | ? | .
Cc1ccc(CN2CCN(C/C(Cl)=C/c3ccccc3)CC2CCO)o1 (stereo unspecified) | . | . | . | . | . | .
Oc1cccc(C2c3[nH]c4ccccc4c3CCN2Cc2ccoc2)c1 (stereo unspecified) | . | ? | ? | ? | . | .
O=C(CCc1ccccc1)NNC(=O)CCc1ccccc1 | . | . | . | . | . | .
COc1ccc(S(=O)(=O)Nc2cccc(-c3ccc(N4CCC(C)CC4)nn3)c2)c(OC)c1 | . | / | . | . | / | .
O=C(/C(=C(\[O-])c1ccccc1)[n+]1ccc2ccccc2c1)c1ccccc1 | . | . | . | . | . | .
SMILES | G9a inh | L3MBTL1 block | JMJD2A Tudor | BAZ2B inh | Sfp PPTase inh | HP1b binding inh
O=C1N(Cc2cccnc2)C[C@@H]2C[C@@H](c3cccc(Oc4ccccc4)c3)N3CCC[C@@]123 | 13µM | . | . | ? | . | .
Cc1onc(-c2ccccc2)c1C(=O)Nc1sc2c(c1C#N)CCC2 | ? | ? | 50µM | ? | . | ?
COc1ccc(CNC(=O)[C@H](C)NC(=O)C2CCN(S(=O)(=O)c3ccccc3)CC2)cc1 | . | / | . | . | . | .
COC(=O)[C@@]1(Cc2ccccc2)[C@H]2c3cc(C(=O)N(C)C)n(Cc4nc5ccccc5[nH]4)c3C[C@H]2CN1C(=O)c1ccccc1 | / | / | / | / | . | /
COC(=O)C(c1cc(OC)c(O)c(OC)c1)(N1CCNC(C)C1)C(F)(F)F (stereo unspecified) | 10µM | . | . | . | . | .
COc1cccc(CNC(=O)CCC2CCCN(C(=O)c3cccnc3SC)C2)c1 (stereo unspecified) | . | / | 39.8µM | . | . | .
CCc1cc(C(=O)N(Cc2ccccc2)c2c(N)n(CCOC)c(=O)[nH]c2=O)sc1C | . | . | . | . | / | .
CCn1c(N2CCN(S(=O)(=O)c3ccccc3C(F)(F)F)CC2)nc2ccccc21 | 50µM | . | . | ? | . | .
N#CC(C#N)C(c1ccsc1)c1c(-c2ccccc2)[nH][nH]c1=O (stereo unspecified) | .[12.7 µM] | . | .[11.4 µM] | . | . | .
O=C(CSc1nnc(-c2ccccn2)n1-c1ccc(Cl)cc1)Nc1ccc2c(c1)OCO2 | 14µM | / | . | ? | . | .
CCn1nc(C)c(CNC(=O)C2CCC(=O)N(CCc3ccc(OC)cc3)C2)c1C (stereo unspecified) | . | / | . | . | . | .
CN(C)C(=S)Nc1cccc(-c2n[nH]c(=S)o2)c1 | 22.4µM | / | ? | . | . | .
CC(C)c1ccc(/C=C(\NC(=O)c2ccccc2)C(=O)NCCCn2ccnc2)cc1 | . | / | . | ? | . | .
CC(C)C(NC(=O)c1ccc(F)cc1)C(=O)N1CCC1 (stereo unspecified) | . | . | . | . | / | .
O=[N+]([O-])c1cc(S(=O)(=O)N2CCCC2)ccc1NN=C1CCCCC1 | . | . | . | . | . | .
S=c1[nH]nc(-c2cnccn2)n1-c1ccccc1 | ? | / | 32µM | ? | 56µM | .
O=C(NCc1ccco1)c1cnc2n(c1=O)CCS2 | 50µM | . | . | . | . | .
Cc1c(N=NC2=C(O)CC(C)(C)CC2=O)cc2c(c1[N+](=O)[O-])C(C)(C)CC2(C)C | ? | / | 22µM | ? | . | ?
S=C(Nc1cc(Cl)ccc1Cl)Nn1cnnc1 | 7.94µM | / | . | . | 17.8µM | .
Cc1ccc(OCc2cc(C(=O)N3CCc4[nH]cnc4C3c3ccccn3)no2)cc1C (stereo unspecified) | 70.8µM | / | ? | ? | . | .
C/C(=N\NC(=O)c1ccc(F)cc1)c1ccccn1 | ? | / | 35µM | 10µM | . | .
CC(C)c1ccc(NC(=O)c2cc([N+](=O)[O-])ccc2N2CCOCC2)cc1 | ? | / | . | . | . | .
Nc1ccccc1SSc1ccccc1N | 1.58µM | / | 31.6µM | 44.7µM | 3.55µM | ?
Cn1cccc1-c1cc(C(=O)O)[nH]n1 | 50.1µM | . | . | ? | 44.7µM | .

High-throughput results from PubChem.
